Measurements from PubChem BioAssay AID1159580 (chemical genetic matrix, 2015).
Several values for one entry are separate records, joined by “and”; a condition that tells them apart may be missing. Equal values may be shown once. Among all 5,500 compounds or so, about 2,000 (36%) were called active. Not shown: some 18% with an inconclusive outcome. The list shows a part of the results. Unmarked numbers belong to inactive results. Cut-off read from the data, not from the text of the source: active = normalized growth mostly below about 0.91 (no sharp cut-off); inconclusive = no clear call, values can overlap the other calls; inactive = mostly above about 0.92.

Experiment: chemical genetic growth profiling, strain panel (AID 1159580);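 note: tested at 20 µM; growth read once vehicle control cultures reached saturation at 30 °C; 1 = growth at the plate median or of vehicle wells; lower values mean less growth of the strain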
Conditions: S. cerevisiae deletion strains, growth OD

## C[C@H](CCC(=O)O)[C@H]1CCC2C3C(CC[C@@]21C)[C@@]1(C)CC[C@@H](O)C[C@H]1C[C@@H]3O (stereo partly specified)
Locus YAL013W, strain DEP1, active compounds read low
  normalized growth: 0.984
Locus YAL021C, strain ccr4, active compounds read low
  normalized growth: 1.02
Locus YAL026C, strain drs2, active compounds read low
  normalized growth: 0.997
Locus YAL030W, strain snc1, active compounds read low
  normalized growth: 0.983
Locus YBL061C, strain skt5, active compounds read low
  normalized growth: 0.986
Locus YBR009C, strain hhf1, active compounds read low
  normalized growth: 1.03
Locus YBR021W, strain FUR4, active compounds read low
  normalized growth: 0.988
Locus YBR023C, strain chs3, active compounds read low
  normalized growth: 0.987
Locus YBR171W, strain sec66, active compounds read low
  normalized growth: 0.961
Locus YBR229C, strain ROT2, active compounds read low
  normalized growth: 0.985
Locus YBR231C, strain swc5, active compounds read low
  normalized growth: 0.996
Locus YBR279W, strain paf1, active compounds read low
  normalized growth: 1
Locus YCL011C, strain gbp2, active compounds read low
  normalized growth: 1.02
Locus YCL016C, strain dcc1, active compounds read low
  normalized growth: 1.04
Locus YCL029C, strain bik1, active compounds read low
  normalized growth: 0.963
Locus YCL069W, strain vba3, active compounds read low
  normalized growth: 0.991
Locus YCR088W, strain abp1, active compounds read low
  normalized growth: 0.989
Locus YDL005C, strain med2, active compounds read low
  normalized growth: 0.989
Locus YDL035C, strain GPR1, active compounds read low
  normalized growth: 0.992
Locus YDL040C, strain nat1, active compounds read low
  normalized growth: 0.983
Locus YDL074C, strain BRE1, active compounds read low
  normalized growth: 0.946
Locus YDL101C, strain DUN1, active compounds read low
  normalized growth: 0.986
Locus YDL134C, strain PPH21, active compounds read low
  normalized growth: 0.981
Locus YDL185W, strain tfp1, active compounds read low
  normalized growth: 0.972
Locus YDL192W, strain arf1, active compounds read low
  normalized growth: 0.979
Locus YDR001C, strain nth1, active compounds read low
  normalized growth: 0.982
Locus YDR069C, strain doa4, active compounds read low
  normalized growth: 0.954
Locus YDR101C, strain arx1, active compounds read low
  normalized growth: 0.986
Locus YDR137W, strain rgp1, active compounds read low
  normalized growth: 0.821 (active)
Locus YDR150W, strain NUM1, active compounds read low
  normalized growth: 0.997
Locus YDR159W, strain sac3, active compounds read low
  normalized growth: 1.04
Locus YDR162C, strain NBP2, active compounds read low
  normalized growth: 0.989
Locus YDR195W, strain ref2
  normalized growth: 0.94
Locus YDR297W, strain sur2, active compounds read low
  normalized growth: 0.989
Locus YDR318W, strain mcm21, active compounds read low
  normalized growth: 0.977
Locus YDR334W, strain swr1, active compounds read low
  normalized growth: 0.961
Locus YDR335W, strain msn5, active compounds read low
  normalized growth: 0.981
Locus YDR388W, active compounds read low
  normalized growth: 0.98
Locus YDR392W, strain spt3, active compounds read low
  normalized growth: 1.1
Locus YDR502C, strain sam2, active compounds read low
  normalized growth: 0.984
Locus YEL003W, strain gim4, active compounds read low
  normalized growth: 0.976
Locus YEL037C, strain rad23, active compounds read low
  normalized growth: 1
Locus YEL061C, strain CIN8 (second series), active compounds read low
  normalized growth: 0.983
Locus YEL061C, strain CIN8, active compounds read low
  normalized growth: 0.99
Locus YER015W, strain faa2, active compounds read low
  normalized growth: 1.03
Locus YER016W, strain bim1, active compounds read low
  normalized growth: 0.998
Locus YER110C, active compounds read low
  normalized growth: 0.984
Locus YER111C, strain swi4, active compounds read low
  normalized growth: 0.979
Locus YER155C, strain BEM2 (second series), active compounds read low
  normalized growth: 1.02
Locus YER155C, strain BEM2, active compounds read low
  normalized growth: 0.99
Locus YER167W, strain BCK2, active compounds read low
  normalized growth: 0.988
Locus YFR010W, strain ubp6, active compounds read low
  normalized growth: 0.969
Locus YGL078C, strain dbp3, active compounds read low
  normalized growth: 0.967
Locus YGL086W, strain mad1, active compounds read low
  normalized growth: 0.985
Locus YGL167C, strain pmr1, active compounds read low
  normalized growth: 0.974
Locus YGL173C, strain kem1, active compounds read low
  normalized growth: 0.951
Locus YGL227W, strain vid30, active compounds read low
  normalized growth: 0.998
Locus YGL240W, strain doc1, active compounds read low
  normalized growth: 0.982
Locus YGL248W, strain PDE1, active compounds read low
  normalized growth: 0.996
Locus YGL253W, strain hxk2, active compounds read low
  normalized growth: 1.02
Locus YGR078C, strain PAC10, active compounds read low
  normalized growth: 0.99
Locus YGR135W, strain pre9, active compounds read low
  normalized growth: 0.975
Locus YGR229C, strain SMI1, active compounds read low
  normalized growth: 0.99
Locus YGR252W, strain gcn5, active compounds read low
  normalized growth: 1.09
Locus YHR013C, strain ard1, active compounds read low
  normalized growth: 1.03
Locus YHR027C, strain rpn1, active compounds read low
  normalized growth: 1
Locus YHR030C, strain SLT2, active compounds read low
  normalized growth: 1 and 0.948
Locus YHR079C, strain IRE1 (second series), active compounds read low
  normalized growth: 0.974
Locus YHR079C, strain IRE1, active compounds read low
  normalized growth: 0.945
Locus YHR094C, strain hxt1, active compounds read low
  normalized growth: 0.982
Locus YHR129C, strain ARP1, active compounds read low
  normalized growth: 1
Locus YHR142W, strain chs7, active compounds read low
  normalized growth: 0.999
Locus YHR200W, strain rpn10, active compounds read low
  normalized growth: 1
Locus YIL066C, strain RNR3, active compounds read low
  normalized growth: 0.98
Locus YIL073C, strain SPO22, active compounds read low
  normalized growth: 1.01
Locus YIL125W, strain kgd1, active compounds read low
  normalized growth: 0.992
Locus YIR030C, strain dcg1, active compounds read low
  normalized growth: 0.982
Locus YJL092W, strain hpr5, active compounds read low
  normalized growth: 0.985
Locus YJL095W, strain BCK1 (second series), active compounds read low
  normalized growth: 0.988
Locus YJL095W, strain BCK1, active compounds read low
  normalized growth: 0.95 and 0.958
Locus YJL115W, strain asf1, active compounds read low
  normalized growth: 0.984
Locus YJL129C, strain trk1, active compounds read low
  normalized growth: 0.99
Locus YJL134W, strain LCB3, active compounds read low
  normalized growth: 0.994
Locus YJL154C, strain vps35, active compounds read low
  normalized growth: 0.983
Locus YJL164C, strain tpk1, active compounds read low
  normalized growth: 1.04
Locus YJL166W, strain qcr8, active compounds read low
  normalized growth: 0.933
Locus YJL168C, strain set2, active compounds read low
  normalized growth: 0.982
Locus YJL187C, strain SWE1 (second series), active compounds read low
  normalized growth: 0.975
Locus YJR043C, strain POL32, active compounds read low
  normalized growth: 0.985
Locus YJR066W, strain TOR1, active compounds read low
  normalized growth: 0.937
Locus YJR075W, strain HOC1, active compounds read low
  normalized growth: 0.991
